Among the data in PubChem BioAssay are composite z-score and z-score values, retold here.

Calls of active or inactive are those of the source.

In assay [1] the test system is XIP peptide (Xip251-270) binding. The experiment in a line: XIP fragment 251-270 binding compounds – biochemical, small-molecule microarray, fluorescence 635/667 nm, 0.1 µg/mL protein, primary screen (AID 1182). The following applies: fluorescent protein binding, 635 nm, higher = more signal, called active from +8 up or from −8 down.
Another assay deals with XIP peptide (Xip251-270). The experiment in a line: compounds binding XIP fragment 251-270 – biochemical, small-molecule microarray, fluorescence 635/667 nm, 0.5 µg/mL protein, primary screen (AID 1183). To be noted: fluorescence 635 nm, higher = more signal.
Assay [2] is described as follows: blood-stage malaria parasite viability loss – strain 3D7, DAPI fluorescence, 100 nL, primary screen (AID 1184).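 Note: parasites grown inside human red blood cells in medium with human serum.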 The following applies: P. falciparum 3D7 growth, 3 d, higher = more signal.
Assay [3] concerns the target Homeobox protein Hox-A13 (Mus musculus) (UniProt Q62424). The experiment in a line: disruptors of Hoxa13 oligonucleotide interaction – biochemical, fluorescence polarization, labeled oligonucleotide, primary screen (AID 1185). The following applies: Hoxa13:DNA binding, 15 min, higher = more signal, called active from +8 up or from −8 down. A general note: In fluorescence polarisation assays a small probe gives low polarisation when free and higher when bound to something large.

Chain of Homeobox protein Hox-A13 (Mus musculus) (Q62424 whole entry, looked up): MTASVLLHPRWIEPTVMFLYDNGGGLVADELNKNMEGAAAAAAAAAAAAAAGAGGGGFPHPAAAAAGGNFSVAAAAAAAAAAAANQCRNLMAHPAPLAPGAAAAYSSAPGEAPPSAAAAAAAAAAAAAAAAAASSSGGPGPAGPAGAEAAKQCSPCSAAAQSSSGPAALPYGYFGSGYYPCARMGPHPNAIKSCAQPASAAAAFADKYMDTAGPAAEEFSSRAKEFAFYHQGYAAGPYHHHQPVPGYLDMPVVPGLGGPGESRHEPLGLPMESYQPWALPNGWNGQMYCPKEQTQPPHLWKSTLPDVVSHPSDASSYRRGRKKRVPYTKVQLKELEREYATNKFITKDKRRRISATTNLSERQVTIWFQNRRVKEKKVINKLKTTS

Turning to `CO[C@@H]1COC(=O)CC=C[C@@H](C)[C@@H]2C=C[C@H](O)[C@@H](COC(=O)[C@H](C)NC(=O)CC=C[C@H]1C)O2`, the composite z-score in assay [1] was 0.78 (inactive); in the assay on XIP peptide (Xip251-270) it was 0.437. The figures for the z-score in assay [2] and in assay [3] were -0.117 and -3.61 (inactive), respectively.

Turning to `O=C1C[C@@H](O)[C@@H](O)[C@@H]2[C@@H]3C(=O)N(C4CCCCC4)C(=O)[C@@H]3CC[C@H]12`, the composite z-score in assay [1] is -0.149 (inactive); in the assay with XIP peptide (Xip251-270) it was 0.349. The figures for the z-score in assay [2] and in assay [3] were 0.266 and 0.34 (inactive), respectively.

Take `CCc1cc2c(nc1CC)CCN(CCC(C)=NOC[C@@H](O)COCc1ccco1)C2`: the composite z-score was 2.62 (inactive) in assay [1] and 0.679 with XIP peptide (Xip251-270). For the same molecule, the figures for the z-score in assay [2] and in assay [3] were 0.15 and -6.02 (inactive), respectively.

Consider `C=CC[C@@H]1C=C[C@H](ON=C[C@@H](OC)[C@H](C)C=CCC(=O)OC)[C@@H](CO)O1`, for which the results for the composite z-score (in assay [1]; in the assay on XIP peptide (Xip251-270)) were -0.0604 (inactive) and 0.168, respectively. Further, the z-score in assay [2] was 0.167; in assay [3], -0.413 (inactive).

Regarding `COc1ccc(O[C@H]2C=C[C@@H](c3ccccc3)O[C@@H]2COC(=O)CCC(C)=NOC[C@@H](C)[C@H](OCc2ccccc2)C(C)C)cc1`, the results for the composite z-score (in assay [1]; in the assay with XIP peptide (Xip251-270)) were 0.294 (inactive) and -0.794, respectively. Moreover, the z-score in assay [2] is -0.925; in assay [3], -0.43 (inactive).

`O=C1[C@H]2[C@H]3[C@H](O)[C@H](O)CC(=NOC[C@@H](O)COCc4ccco4)[C@H]3CC[C@H]2C(=O)N1C1CCCCC1`: the composite z-score is -0.26 (inactive) in assay [1] and -0.37 in the assay with XIP peptide (Xip251-270). For the same molecule, the results for the z-score in assay [2] and in assay [3] were -1.24 and -0.271 (inactive), respectively.

For the molecule `CC(C)=CCCC(C)=CCON=C1[C@H]2CCn3c(=O)n(Cc4cc5c(cc4Cl)OCO5)c(=O)n3[C@H]2[C@H](O)[C@@H]2O[C@H]12`, the composite z-score in assay [1] was -0.0418 (inactive); with XIP peptide (Xip251-270), 0.208. In addition, the z-score was -1.17 in assay [2] and -1.16 (inactive) in assay [3].

In the case of `C[C@H](c1ccccc1)N1C(=O)[C@H]2[C@H]3[C@H](O)[C@H](O)CC(=O)[C@@H]3CC[C@H]2C1=O`, the composite z-score was 0.0518 (inactive) in assay [1] and 0.771 with XIP peptide (Xip251-270). The z-score was 0.0307 in assay [2] and -1.84 (inactive) in assay [3].

Regarding `CC(=O)OC[C@H]1O[C@@H](ON=C[C@@H](C)[C@H](OCc2ccccc2)C(C)C)[C@H](OC(C)=O)[C@@H](OC(C)=O)[C@@H]1OC(C)=O`, the composite z-score is -0.182 (inactive) in assay [1] and 0.0517 with XIP peptide (Xip251-270). The values for the z-score in assay [2] and in assay [3] were 0.317 and -4.44 (inactive), respectively.

Regarding `CC(CCN1CCCCc2nc(C)c(C)cc21)=NOC(C)CN1CCCc2nc(C)c(C)cc21` (stereo not drawn), the composite z-score in assay [1] was 0.829 (inactive); in the assay with XIP peptide (Xip251-270), 0.731. Also, the z-score was 0.507 in assay [2] and -10.5 (active) in assay [3].

Consider `CCc1cc2c(nc1CC)CCN(CCC(C)=NOC(C)CN1CCCc3nc(C)c(C)cc31)C2` (stereo not drawn), for which the composite z-score in assay [1] is 1.36 (inactive); in the assay on XIP peptide (Xip251-270), 0.561. Besides, the z-score in assay [2] is 0.74; in assay [3] it was -9.89 (active).

For the molecule `CC(C)CON=C1C[C@@H](O)[C@@H](O)[C@@H]2[C@@H]3C(=O)N(C[C@@H]4CCCO4)C(=O)[C@@H]3CC[C@H]12`, the values for the composite z-score (in assay [1]; with XIP peptide (Xip251-270)) were -0.125 (inactive) and 0.0241, respectively. Besides, the z-score in assay [2] was -0.421; in assay [3], -1.58 (inactive).

In the case of `CCN1C(=O)[C@H]2[C@H]3[C@H](O)C=CC(=O)[C@@H]3CC[C@H]2C1=O`, the composite z-score in assay [1] was -0.638 (inactive); in the assay on XIP peptide (Xip251-270) it was -0.0737. The z-score in assay [2] is 1.02; in assay [3], 0.116 (inactive).

With `CC(=O)OC[C@H]1O[C@H](CCON=C(C)CCC(=O)OC[C@H]2O[C@H](C#Cc3ccccc3)C=C[C@@H]2Oc2ccc(C)cc2)C=C[C@@H]1OC(C)=O`, the figures for the composite z-score (in assay [1]; in the assay with XIP peptide (Xip251-270)) were -0.365 (inactive) and 0.0804, respectively. In addition, the z-score in assay [2] is 0.724; in assay [3], -2.62 (inactive).

Regarding `CC(CCN1CCc2nc(-c3ccccc3)c(-c3ccccc3)cc2C1)=NO[C@H](C)c1cn([C@@H]2COC[C@H]2O)nn1`, the composite z-score in assay [1] is -0.378 (inactive); in the assay with XIP peptide (Xip251-270), 0.175. Moreover, the figures for the z-score in assay [2] and in assay [3] were 0.429 and -5.45 (inactive), respectively.

As to `CCOC(=O)CCN1C(=O)[C@H]2[C@H]3[C@H](O)[C@H](O)CC(=NNC(=O)OCc4ccc(OC)cc4)[C@@H]3CC[C@H]2C1=O`, the results for the composite z-score (in assay [1]; with XIP peptide (Xip251-270)) were 0.59 (inactive) and 0.05, respectively. Besides, the z-score in assay [2] was -0.688; in assay [3], 0.614 (inactive).

With `CC(=O)OC[C@H]1O[C@H](CCON=C(C)CCN2CCc3nc(-c4ccccc4)c(-c4ccccc4)cc3C2)C=C[C@@H]1OC(C)=O`, the composite z-score in assay [1] was 0.583 (inactive); in the assay with XIP peptide (Xip251-270), -0.0332. Besides, the z-score in assay [2] is -0.697; in assay [3], -4.36 (inactive).

Consider `CC(=O)OC[C@H]1O[C@H](CC=NOC[C@@H](C)[C@H](OCc2ccccc2)C(C)C)C=C[C@@H]1OC(C)=O`, for which the figures for the composite z-score (in assay [1]; in the assay with XIP peptide (Xip251-270)) were -0.655 (inactive) and -0.303, respectively. Besides, the z-score in assay [2] is -0.46; in assay [3] it was -5.81 (inactive).

As for `CCN1C(=O)[C@H]2[C@H]3[C@H](O)[C@H](O)CC(=NOC(C)CN4CCCCc5nc(C)c(C)cc54)[C@@H]3CC[C@H]2C1=O` (stereo partly drawn), the composite z-score in assay [1] was 0.746 (inactive); with XIP peptide (Xip251-270) it was 0.196. The z-score in assay [2] is 0.0706; in assay [3] it was -1.48 (inactive).

Turning to `CCOC(=O)CCN1C(=O)[C@H]2[C@H]3[C@H](O)[C@H](O)CC(=NOC[C@@H](O)COCc4ccco4)[C@H]3CC[C@H]2C1=O`, the composite z-score in assay [1] was 0.378 (inactive); in the assay on XIP peptide (Xip251-270) it was 0.328. Moreover, the z-score in assay [2] was -1.44; in assay [3] it was -3.71 (inactive).

In the case of `COc1cccc([C@H]2Oc3ccc(OC)cc3C(=NOC(C)CN3CCCc4nc(C)c(C)cc43)[C@@H]2O)c1` (stereo partly drawn), the composite z-score in assay [1] is 0.22 (inactive); in the assay on XIP peptide (Xip251-270) it was -0.452. Besides, the z-score is -1.06 in assay [2] and -8.09 (active) in assay [3].

Turning to `C[C@@H]1C=CCC(=O)OC[C@H](C)C(=O)N[C@@H](C)C(=O)OC1`, the composite z-score in assay [1] is 0.0195 (inactive); in the assay with XIP peptide (Xip251-270), -0.059. For the same molecule, the z-score in assay [2] is -0.207; in assay [3] it was 0.442 (inactive).
